# EWS-Fli block – blocks EWS/Fli oncoprotein-driven transcription | A673 NR0B1-luciferase reporter, viability-normalised | AID 651661 | inhibition, % at 12.6 µM | 350,000 tested, 0.67% active;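 active means mean inhibition of at least 50% after viability correction, with every replicate also passing that limit; inconclusive means mean reaches 50% but only one of two replicates passes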;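 further: firefly luciferase signal divided by Alamar Blue viability fluorescence both relative to DMSO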
# GSIS activator – primary screen for activators of insulin secretion dependent on glucose, INS-1E cells, GLuc reporter luminescence; INS-1E GLuc reporter insulin secretion, 2-3 h; 370,000 tested, 0.61% active; activation, % at 16.6 µM; AID 743287;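 active means lowest replicate activation of at least 40%, so every replicate reaches that level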;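 further: 0% = median of neutral control wells and 100% = median of IBMX positive control wells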
# C2C12 statin – suppressors of simvastatin-induced myotoxicity in C2C12 myotubes; ATP luminescence, 48 h; scaled: DMSO 0, geranylgeraniol control 100; rescue of ATP level, % at 7.49 µM; AID 602340; 330,000 tested, 0.78% active;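 active means mean ATP rescue above about 67%, or every replicate alone reaching that limit, limit read from the data, passing the limit was not always enough; inconclusive means no clear call, values can overlap the other calls; inactive means mean under the limit and some replicate under it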;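 further: myotubes were challenged with 10 µM simvastatin during compound exposure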
# Env fusion inh – blocks HIV Env-driven cell-cell fusion; inhibition, % at 12.3 µM; AID 651610; HeLa-JRFL Env/CEM21 cell fusion, luciferase; 360,000 tested, 1.1% active;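 active means mean replicate inhibition score of at least 50 and every replicate individually at or above 50; inconclusive means only one of the two criteria met; inactive means mean below 50 and not all replicates reaching 50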;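 further: 0% = plate neutral controls and 100% = maraviroc near 300 nM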
# PAX8 reporter – PAX8 transcriptional activity inhibition. RMG-I TPO-luciferase reporter, SteadyGlo, 24 h. inhibition, % at 12.6 µM. 360,000 tested, 1.2% active;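 active means mean replicate inhibition at least 60% with every replicate also reaching 60%; inconclusive means only one of the two criteria is met; inactive means mean below 60% and not all replicates reaching 60%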;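 further: luciferase light reporting Pax8 driven TPO promoter activity; plate controls were median of neutral control wells for no effect and mitoxantrone controls for full effect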
# miR122 inh – blocks miR-122 activity in Huh7 sensor cells; AID 602342; activation (reporter increase), % at 12.5 µM; Huh7 miR-122 Renilla luciferase sensor, 48 h; neutral wells = 0, positive control = 100; 340,000 tested, 0.3% active;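 active means mean replicate activation score at least 90 and every replicate individually at or above 90; inconclusive means only one of the two criteria met; inactive means neither criterion met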;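 further: higher luciferase means less miR-122 activity so hits act as miR-122 inhibitors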
# Numbers without * were called inactive; ? = inconclusive; nt = not tested or not shown; [ ] = dose if it differs, or a comment. Shown are actives, neighbours in structure and some others; about 3.1% of the full set was active somewhere.
SMILES,EWS-Fli block,GSIS activator,C2C12 statin,Env fusion inh,PAX8 reporter,miR122 inh
COc1ccc(-c2cnc3c(-c4ccc(F)cc4)cnn3c2N)cc1,-87.7,-7.3,-31.4,-84.3,-203.3,2.3
O=C(C[C@@H]1CC[C@H]2[C@@H](COC[C@@H](O)CN2C(=O)c2ccccn2)O1)NC1CCC1,nt,10.9,-15.8,nt,nt,-0.8[16.7 µM]
COc1ccc2c3c([nH]c2c1)[C@H](CO)N(C(C)=O)CC31CN(C(=O)Nc2c(C)noc2C)C1,5.1,7.6,nt,nt,nt,nt
C[C@H]1CN([C@@H](C)CO)C(=O)c2ccccc2-c2ccccc2CO[C@H]1CN(C)S(=O)(=O)c1ccc(C(F)(F)F)cc1,10.2,-6.5,nt,49.7[16.7 µM],101.7*,nt
CSCc1c(C(=O)NC2CCCc3ccccc32)oc2ccccc12 (configuration not stated),nt,nt,102.4*,-17.3,-1.4,-3.7
Cc1c(C)c2ccc(OCC(=O)Nc3ccccn3)c(C)c2oc1=O,nt,-4.6,-67.1,82.5*,-15.1,2.0
Cc1c(CC(=O)O)c(=O)oc2c(C)c(OCc3ccccc3Br)ccc12,2.6,41.2*,-2.0,0.7,-10.5,5.5
CCCC#Cc1ccc2c(c1)O[C@@H](CN(C)CCC)[C@H](C)CN([C@@H](C)CO)S2(=O)=O,15.9,-5.1,-45.8,22.0[16.7 µM],nt,-3.3[16.7 µM]
Cc1oc2cc(O)cc(C)c2c(=O)c1-c1cnn(-c2ccccc2)c1,nt,-16.3,88.9*,nt,nt,-8.9
COc1ccc(S(=O)(=O)N(C)C[C@H]2OCCCC[C@@H](C)Oc3ccc(NS(=O)(=O)c4ccc(F)cc4)cc3C(=O)N([C@@H](C)CO)C[C@H]2C)cc1,-2.2,-8.1,13.1,-38.5[16.7 µM],55.7,-8.5[16.7 µM]
CC(C)CCN1CC(O)=C(c2nc(-c3ccc(Cl)cc3)cs2)C1=N,nt,78.3*,-1.3,nt,nt,-0.1
CCCN(C)C[C@H]1Oc2cc(-c3ccncc3)ccc2S(=O)(=O)N([C@H](C)CO)C[C@H]1C,6.4,-4.1,15.4,-8.8[16.7 µM],nt,5.7[16.7 µM]
O=C(Nc1cccc(F)c1)N[C@@H]1CC[C@H](CCNS(=O)(=O)c2cccc(Cl)c2)O[C@H]1CO,15.4,-29.4,-12.3,67.0*[16.7 µM],-14.3,nt
CC(=O)C1=C(C)NC2=C(C(=O)c3ccccc32)C1c1ccccc1 (configuration not stated),1.4,57.3,nt,63.5*,7.9,nt
Cc1cc(C)c2nc(N(CCCN(C)C)C(=O)c3ccc4c(c3)CCCC4)sc2c1,6.8,40.2*,nt,-15.9,20.2,nt
COc1ccc2[nH]c3c(N4CCC(O)(c5cccc(C(F)(F)F)c5)CC4)ncnc3c2c1,nt,nt,nt,100.1*,33.1,14.5
N#CC1=C(N)Oc2cc(N)ccc2C1c1cc(Br)cs1 (configuration not stated),58.4*,nt,-21.4,-10.0,28.2,10.3
CCc1cccc2c(C(=O)CN3C(=O)NC4(CCCCCC4)C3=O)c[nH]c12,45.1,-29.0,-239.0,nt,81.8*,42.4
COC(=O)C1=C(C)N(C)C(=NCc2ccc(OC)cc2)NC1c1ccc(C(F)(F)F)cc1 (configuration not stated),-0.3,nt,nt,55.2*,1.8,nt
Cc1cccc(NCc2ccc(O)c3ncccc23)c1C,47.4,2.4,nt,46.1,98.9*,-10.7
C[C@H]1CN([C@@H](C)CO)C(=O)c2cc(NS(=O)(=O)c3ccc(F)cc3)ccc2O[C@@H]1CN(C)Cc1ccc(C(F)(F)F)cc1,-1.0,-16.3,12.3,19.2[16.7 µM],-11.4,0.6[16.7 µM]
Cc1ccc(-n2nnnc2-c2cnc3ccc(Cl)cc3c2-c2ccccc2)cc1,nt,nt,-17.3,-37.0,29.2,3.1
COc1ccc(NC(=O)C2CCCN2S(=O)(=O)c2ccc3c(c2)CCC(=O)N3)cc1Cl (configuration not stated),2.6,2.5,-15.1,84.9*,11.0,-1.7
O=C(NC1CCCCC1)N[C@@H]1CC[C@H](CC(=O)N2CCOCC2)O[C@@H]1CO,-2.7,4.2,-3.5,-10.3[16.7 µM],-11.6,nt
Cc1ccc(S(=O)(=O)Oc2ccccc2-c2ccccc2)cc1,37.7,nt,-15.4,60.4*,29.4,-1.4
SMILES,EWS-Fli block,GSIS activator,C2C12 statin,Env fusion inh,PAX8 reporter,miR122 inh
Nc1nc(NCC2CCCO2)nc(Nc2ccc(F)cc2)c1[N+](=O)[O-] (configuration not stated),nt,-1.6,10.4,-57.0,-5.7,-3.4
COCC(=O)Nc1ccc2c(c1)C(=O)N(C)C[C@@H](OC)[C@@H](C)CN(C(=O)C1CCCC1)[C@@H](C)CO2,-9.2,0.3,-21.0,nt,nt,-12.6[16.7 µM]
O=C(Nc1ccc(Cl)c(Cl)c1)N[C@H]1CC[C@@H](CCn2cc(C3CCCCC3)nn2)O[C@H]1CO,-3.2,-33.7,-2.7,-16.1[16.7 µM],-0.6,nt
C[C@@H]1CN([C@H](C)CO)C(=O)c2cccc(NC(=O)C3CCOCC3)c2O[C@@H]1CN(C)Cc1ccc(C(=O)Nc2ccccc2N)cc1,34.3,6.2,110.1*,nt,nt,14.3[16.7 µM]
O=C(NCCc1ccccc1)C1CCN(c2nc3ccccc3o2)CC1,2.7,6.3,nt,nt,nt,-10.9
CCCn1nc(NC(=O)c2ccco2)c2cc3ccccc3nc21,nt,44.9*,nt,-89.5,-9.3,nt
C[C@@H]1CN([C@H](C)CO)C(=O)c2cccc(NC(=O)Nc3ccc(F)cc3)c2O[C@H]1CN(C)S(=O)(=O)c1ccc(Cl)cc1,2.3,-2.4,-5.1,nt,-6.5,-7.2[16.7 µM]
c1ccc2c(c1)OCC(CNc1ncnc3sccc13)O2 (configuration not stated),nt,-38.8,nt,56.9*,-4.9,nt
COc1ccc(NC(=O)Nc2ccc3c(c2)C(=O)N([C@@H](C)CO)C[C@H](C)[C@@H](CN(C)C(=O)Cc2ccccc2)OCCCC[C@@H](C)O3)cc1,7.4,-15.5,nt,-4.4[16.7 µM],29.7,-6.3[16.7 µM]
CCOc1ccc(C(=O)OCC(=O)Nc2cc(C)on2)cc1OCC,nt,62.3*,7.2,-26.3,nt,-2.5
NC(=O)c1cccc(-c2ccnc3c2CC(C(=O)NCc2cccc(Cl)c2)O3)c1 (configuration not stated),6.4,-4.4,-2.4,-50.3,30.9,3.7
CCN(CC)CCCNc1nc2ccccc2c2[nH]c3ccc(OC)cc3c12,?,-13.9,nt,-190.6,99.4*,nt
C[C@@H]1CN([C@@H](C)CO)C(=O)Cc2cc(NC(=O)CCN3CCOCC3)ccc2O[C@@H]1CN(C)Cc1ccccc1,-0.8,8.9,-7.3,-11.9[16.7 µM],-11.8,9.5[16.7 µM]
CCN(CCO)c1nc(NCc2ccccc2)c2cnn(C)c2n1,-3.9,3.1,8.4,10.7,10.9,1.3
Cc1ccc(S(=O)(=O)N(C)C[C@@H]2Oc3ccc(NS(=O)(=O)c4c(C)noc4C)cc3CC(=O)N([C@@H](C)CO)C[C@H]2C)cc1,-9.8,4.6,4.1,-29.9[16.7 µM],-37.6,40.0[16.7 µM]
C[C@@H]1CCCCO[C@@H](CN(C)Cc2ccc(C(F)(F)F)cc2)[C@H](C)CN([C@@H](C)CO)C(=O)c2cc(NC(=O)NC3CCCCC3)ccc2O1,0.2,-19.7,nt,20.7[16.7 µM],78.4*,-7.7[16.7 µM]
CC1CC(=O)c2cc(-c3ccccc3)oc2C1 (configuration not stated),-49.1,-6.3,11.1,-17.6,-141.5,nt

# Bioassay records: PubChem BioAssay, Broad Institute
